The results in this text go back to PubChem BioAssay AID1851 (National Center for Advancing Translational Sciences (NCATS), 2009).

Each structure is given as a SMILES string. Hit rate of the full screen: of about 16,000 compounds, about 5,800 (36%) were called active. Inconclusive results (about 23%) are left out. Some of the results follow. Values without a mark were called inactive. The call rests on the fitted dose curve; in most records, active means well fitted curve in the direction sought with a large enough effect; inconclusive means small, poorly fitted or top-dose-only effect, or effect the other way; inactive means no such curve, though single readings can be large or run the other way.

The term AC50 denotes the midpoint of the concentration-response curve, whichever way the signal moves.
On the % scale 0 is the no-effect control and ±100 the full control effect.

The target in this assay is Cytochrome P450 2C19 (Homo sapiens) (UniProt P33261). In words: Cytochrome panel assay with activity outcomes. The conditions noted are these: recombinant CYP, pro-luciferin dealkylation, luminescence, p450-cyp2c19; series mostly up to 57.1 µM; activity, negative = inhibition: at the top concentration.
Chain of Cytochrome P450 2C19 (Homo sapiens) (P33261 whole entry, looked up): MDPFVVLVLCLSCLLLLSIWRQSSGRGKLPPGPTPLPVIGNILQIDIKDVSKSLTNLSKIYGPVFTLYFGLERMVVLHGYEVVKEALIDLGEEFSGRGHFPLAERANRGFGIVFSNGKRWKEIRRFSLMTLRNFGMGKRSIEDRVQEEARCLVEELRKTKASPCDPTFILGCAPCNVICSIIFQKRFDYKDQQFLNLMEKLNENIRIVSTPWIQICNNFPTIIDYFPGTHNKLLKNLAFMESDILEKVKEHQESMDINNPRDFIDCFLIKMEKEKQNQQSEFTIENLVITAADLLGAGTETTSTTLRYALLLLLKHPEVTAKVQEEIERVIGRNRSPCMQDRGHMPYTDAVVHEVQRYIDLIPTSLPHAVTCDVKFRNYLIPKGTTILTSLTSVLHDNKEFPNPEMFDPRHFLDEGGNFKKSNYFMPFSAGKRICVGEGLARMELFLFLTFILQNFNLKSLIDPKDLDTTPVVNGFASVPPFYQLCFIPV
With `COc1ccccc1-c1cc(N(C)Cc2ccco2)ncn1`, the AC50 was 3.98 µM (active).

Consider `CCn1ncc(/C=C/C(=O)NCc2cn(C)nc2C)c1C`, for which the “activity, negative = inhibition” value is -1.07%. Regarding `COC(=O)[C@@H](NC(=O)Nc1ccc(C(C)=O)cc1)C(C)C`, the AC50 was 17.8 µM (active).

Take `O=C(Oc1ccccc1)N1CCC2(CC1)CCN(c1cccc(-c3ccccc3)c1)CC2`: the “activity, negative = inhibition” value was 7.79%.

For `c1ccc(C[n+]2cccc(-c3cc4ccccc4[nH]3)c2)cc1`, the “activity, negative = inhibition” value is 22.1% [at 11.4 µM]. With `CN(C)S(=O)(=O)c1ccc(NC(=O)COC(=O)c2ccccn2)cc1`, the “activity, negative = inhibition” value is -16%. Same read-out and setting: under `O=C(O)c1c[nH]c2cc(OCc3ccccc3)ccc2c1=O` stands 0.142% [at 11.4 µM]. For `CN(Cc1ccco1)C(=O)C1CCC(=O)N1Cc1ccc(F)cc1` (stereo unspecified), the AC50 was 17.8 µM (active). Same read-out and setting: under `CCn1cnc2sc(C(=O)N3CCN(c4ccc(OC)cc4)CC3)c(C)c2c1=O` stands 10 µM (active). With `Cc1noc(C)c1C(=O)N1CCC[C@@]2(CCN(C(=O)NC(C)C)C2)C1`, the “activity, negative = inhibition” value was -26.5%. Still for that read-out and setting: under `COC(=O)N1CCC2(CC1)CCN(C(c1ccccc1)c1ccccc1)CC2` stands -44.4%. With `CCOC(=O)/C(C#N)=C\c1ccc(OCC(=O)Nc2ccc(C)cc2C)c(OC)c1`, the AC50 was 2.82 µM (active). Same read-out and setting: under `O=C(NC1CCCC1)C(c1ccc(F)cc1)N(Cc1ccc(F)cc1)C(=O)c1ccn[nH]1` (stereo unspecified) stands 5.01 µM (active). Take `COc1ccc(/C=N/NC(=O)C2CCN(c3ncc(C(F)(F)F)cc3Cl)CC2)cc1`: the “activity, negative = inhibition” value is -2.67%. On to `O=C(O)CCCCCCCC(=O)O`, for which the “activity, negative = inhibition” value is 14.9%. Turning to `COc1ncc2ncc(=O)n(Cc3ccc(F)cc3)c2n1`, the AC50 is 7.94 µM (active). For the compound `c1cncc(-c2nc(N3CCNCC3)c3ccccc3n2)c1`, the “activity, negative = inhibition” value was -18.2%. In the case of `NCC[C@H](N)C(=O)O`, the activity, negative = inhibition is -4.53% [at 11.4 µM]. Turning to `COc1cccc(-c2cncnc2NCc2ccccc2OC)c1`, the AC50 was 2 µM (active).

With `O=C(NCc1ccccc1)C(c1ccc(F)cc1)N(Cc1ccco1)C(=O)c1ccccn1` (stereo unspecified), the AC50 is 4.47 µM (active). Regarding `CCCOc1ccc(Cn2c(C)nc([N+](=O)[O-])c2SCC(O)COC)cc1[N+](=O)[O-]` (stereo unspecified), the AC50 was 2.82 µM (active). Turning to `CC(=O)OC[C@@H]1O[C@H](C/C=N\O[C@@H](C)CN2CCCc3nc(C)c(C)cc32)C=C[C@@H]1OC(C)=O`, the “activity, negative = inhibition” value was 12.3% [at 11.4 µM]. Still for that read-out and setting: under `CC(C)=CCC/C(C)=C/CO/N=C1/C[C@@H](O)[C@@H](O)[C@@H]2[C@@H]3C(=O)N(C[C@@H]4CCCO4)C(=O)[C@H]3CC[C@@H]12` stands 29.8% [at 11.4 µM]; under `Cc1c(NC(=O)CN2CCN(c3ccccc3)CC2)c(=O)n(-c2ccccc2)n1C`, -5.89%. Regarding `CCN1C(=O)[C@H]2[C@H]3[C@H](O)[C@H](O)C/C(=N/OC[C@@H](O)[C@H]4O[C@H]5OC(C)(C)O[C@H]5[C@@H]4O)[C@@H]3CC[C@@H]2C1=O`, the activity, negative = inhibition was 15% [at 11.4 µM]. On the same count and under the same terms, under `CC(=NCC(=O)O)c1ccccc1` stands 0.942% [at 11.4 µM].

Consider `COc1ccccc1CN1CCC2(CCNCC2)CC1`, for which the “activity, negative = inhibition” value is -22.3%. For `O=C(N/C(=C/c1ccc(Br)cc1)c1nc2ccccc2[nH]1)c1ccco1`, the AC50 is 3.16 µM (active). On the same count and under the same terms, under `CC1CCN(c2ccccc2NC(=S)NC(=O)c2cccs2)CC1` stands 8.91 µM (active); under `CCCC(=O)Nc1ccc2nc(SCC(=O)Nc3ccc(N4CCOCC4)c(Cl)c3)sc2c1`, 3.98 µM (active). Still for that read-out and setting: with `CN1CCN(c2ncncc2-c2ccc(N(C)C)cc2)CC1` the figure was 10 µM (active); with `Clc1cccc(Oc2cnc3ccccc3n2)c1`, 3.55 µM (active). Regarding `COn1c(SCc2cccc(Cl)c2)nc2ccccc2c1=O`, the AC50 was 2.24 µM (active). On the same count and under the same terms, under `COc1ccc(Nc2ncc3c(n2)CC(c2ccc(C)cc2)CC3=O)cc1` (stereo unspecified) stands 8.91 µM (active). With `CCOc1ccc(CCNC(=O)CCCN2C(=O)c3ccccc3C2=O)cc1OCC`, the AC50 is 28.2 µM (active).

`Cc1ccc(-c2csc(N3CCC(NS(=O)(=O)c4ccc5c(c4)OCCO5)CC3)n2)cc1`: the AC50 is 3.16 µM (active). For `COc1cccc(-c2cc(C(=O)Nc3cccc(O)c3)no2)c1`, the AC50 is 3.16 µM (active). Still for that read-out and setting: under `Cc1ccccc1-c1cncnc1NCc1ccccc1` stands 2 µM (active); under `CC(=O)COC(=O)CCc1nc2ccccc2[nH]c1=O`, 11.2 µM (active); under `O=C(NNc1nc2ccccc2s1)c1ccccc1F`, 11.2 µM (active). Regarding `O=C(N/N=C/c1ccc(Cl)cc1)Nc1ccccc1`, the AC50 was 11.2 µM (active). Take `O=C(NNS(=O)(=O)c1ccc(Cl)cc1)C1CCN(Cc2ccccc2)CC1`: the “activity, negative = inhibition” value was -6.45%. For the compound `COc1ccc(OC)c2[nH]c(=O)c(CCNC(=O)C3CCCCC3)cc12`, the AC50 is 10 µM (active). Consider `COc1cccc(Nc2ncc3nc(C)c(=O)n(CCC#N)c3n2)c1`, for which the “activity, negative = inhibition” value was -15.9%.

As to `CC[C@H](C)[C@@H]1O[C@]2(CC[C@@H]1C)C[C@H]1C[C@H](CC=C(C)[C@@H](O[C@H]3C[C@H](OC)[C@H](O[C@H]4C[C@H](OC)[C@H](O)[C@H](C)O4)[C@H](C)O3)[C@@H](C)C=CC=C3CO[C@@H]4[C@@H](O)C(C)=C[C@H](C(=O)O1)[C@@]34O)O2`, the “activity, negative = inhibition” value is -24.9%. As for `CC(C)Cn1c(SCC(=O)c2c(N)n(C)c(=O)n(C)c2=O)nc2ccccc21`, the AC50 is 7.94 µM (active). Regarding `c1ccc(CCc2cccnc2)nc1`, the activity, negative = inhibition is -11.1% [at 11.4 µM]. Same read-out and setting: with `N#CCCn1c(=O)c(-c2ccc(F)cc2)nc2cnc(OCc3ccccc3)nc21` the figure was 15.8%; with `CN(C)C(=O)c1ccc(-c2nc(NCc3cccnc3)c3ccccc3n2)cc1`, -11.9%. For `CCN1C(=O)C=CC1=O`, the “activity, negative = inhibition” value is -21.9%.

Consider `COC(=O)C/C=C\[C@@H](C)[C@@H](/C=N\O[C@@H](C)CN1CCCCc2nc(C)c(C)cc21)NS(=O)(=O)c1ccc(C)cc1`, for which the “activity, negative = inhibition” value is -9.76% [at 11.4 µM]. On the same count and under the same terms, under `O=C(CSC1=NCCN1)Nc1ccccc1` stands -1.95% [at 11.4 µM]. For the compound `Cc1ccc(C)c(NC(=O)Cn2c([N+](=O)[O-])cnc2C)c1`, the “activity, negative = inhibition” value was -43.3%.

With `O=C(COC(=O)c1cccnc1)c1ccc(Cl)c(Cl)c1`, the AC50 is 2.24 µM (active).

`CCSC(=N)N`: the “activity, negative = inhibition” value was 29.4%. On the same count and under the same terms, under `O=c1ncn(-c2ccccc2F)c2ncccc12` stands -27%; under `Cn1cccc1C(=O)N1CCC2(CCCN(Cc3ccc(C#N)cc3)C2)CC1`, -32.2%. For `Cc1noc(C)c1-c1cncnc1N(C)Cc1ccco1`, the AC50 is 2.51 µM (active). With `COCCNc1cc(-c2ccccc2C)ncn1`, the AC50 was 15.8 µM (active). Still for that read-out and setting: under `Cc1ccc(OCCCC(=O)NCc2ccco2)cc1` stands 10 µM (active). For `CN=C1S/C(=C\c2ccc(Sc3ccc(Cl)cc3)o2)C(=O)N1C`, the “activity, negative = inhibition” value was -21.7%. Still for that read-out and setting: with `CN(Cc1n[nH]c(=S)n1C)S(=O)(=O)c1ccccc1` the figure was -24.8%; with `Cc1cc(CC(=O)O)n(C)c1C(=O)c1ccc(Cl)cc1`, -13.8% [at 25.6 µM].

`O=Nc1c(O)n(Cc2ccc(Cl)cc2)c2ccccc12`: the AC50 is 0.794 µM (active). Turning to `COc1ccc(NC(=O)CCNS(=O)(=O)c2ccc3c(c2)c(=O)n(C)c(=O)n3C)cc1`, the “activity, negative = inhibition” value is 72.2%. Turning to `COCCNc1ncnc2ccc(-c3ccc(C(=O)N(C)C)cc3)cc12`, the “activity, negative = inhibition” value was 6.62%.

For `CCN1C(=O)[C@H]2[C@H]3[C@H](O)[C@H](O)C/C(=N/OC[C@@H](C)[C@H](OCc4ccccc4)C(C)C)[C@@H]3CC[C@@H]2C1=O`, the “activity, negative = inhibition” value was -18.6% [at 11.4 µM]. Regarding `Cc1ccc(S(=O)(=O)c2cc3ccccc3oc2=Nc2ccc3c(c2)OCO3)cc1`, the AC50 is 4.47 µM (active).

For `N#Cc1c(-n2ccnc2)cccc1-n1ccnc1`, the AC50 was 2.24 µM (active). On the same count and under the same terms, with `O=C(NC(N1CCCC1)C(Cl)(Cl)Cl)c1ccccc1` (stereo unspecified) the figure was 7.94 µM (active).

With `O=c1n(-c2ccccc2)c(=O)n2n1CC[C@H]1/C(=N\OCc3ccccc3)[C@H]3O[C@@H]3[C@@H](O)[C@@H]12`, the activity, negative = inhibition was 44.7% [at 11.4 µM].

Take `CCOC(=O)N/N=C1/C[C@@H](O)[C@@H](O)[C@@H]2[C@@H]3C(=O)N(Cc4ccccc4)C(=O)[C@H]3CC[C@H]12`: the activity, negative = inhibition was 10.9% [at 11.4 µM].

As to `COc1ccc(N(CC(=O)NN=C2CCCC2)S(=O)(=O)c2ccccc2)cc1`, the AC50 is 6.31 µM (active). On to `COc1ccc(C(=O)Nc2ccc(C(=O)OCC(=O)c3ccccc3)cc2)cc1`, for which the “activity, negative = inhibition” value is -13.4%. Same read-out and setting: under `O=C(O)CNC(=O)c1ccccc1O` stands 26.9% [at 11.4 µM]. Regarding `O=C(CSc1nnnn1-c1ccccc1)NCc1cccs1`, the AC50 is 0.891 µM (active). As for `Cn1cccc1C(=O)N1CCC[C@@]2(CCN(c3ccncc3)C2)C1`, the AC50 was 6.31 µM (active). `O=C(NCc1ccccc1)C(c1ccncc1)N(C(=O)c1csnn1)C1CC1` (stereo unspecified): the AC50 was 8.91 µM (active). Regarding `O=C(O)c1ccccc1C(=O)Nc1cc2c(cc1Br)-c1ccccc1C2=O`, the activity, negative = inhibition is -19.4% [at 11.4 µM]. With `O=C(Nc1ccccc1C(=O)O)c1ccc2ccccc2n1`, the “activity, negative = inhibition” value was -22.5%.

`O=C(OCC#CCSc1nnc(-c2cccc3ccccc23)o1)c1ccco1`: the AC50 was 3.16 µM (active). Consider `OC1CC2CC[C@H](C1)N2CCCN1c2ccccc2Sc2ccc(Cl)cc21` (stereo partly specified), for which the activity, negative = inhibition was -19.5% [at 11.4 µM]. On the same count and under the same terms, with `COC(=O)Cc1c(C)nc2nc(NCc3ccccc3OC)[nH]n2c1=O` the figure was -29.7%.

Turning to `NC(N)=NC(=O)c1nc(Cl)c(N)nc1N`, the “activity, negative = inhibition” value was -14.1%.

Take `C[C@@H](C(=O)NCCc1c[nH]c2ccccc12)[C@@H]1C[C@@]1(C)[C@@H](NC(=O)OCc1ccccc1)c1ccccc1`: the AC50 is 0.794 µM (active).

Turning to `Cc1ccc(-c2cnc(NC(=O)CCC(=O)N3CCCCC3)n2C)cc1`, the “activity, negative = inhibition” value is -26.8%. Consider `CCOC(=O)C1=C(C)NC(=S)NC1c1cccc(O)c1` (stereo unspecified), for which the AC50 was 25.1 µM (active). Regarding `CC1CCN(c2ccc(/C=N/n3nnnc3N)cc2[N+](=O)[O-])CC1`, the “activity, negative = inhibition” value was -38.1%. Take `CC(=O)N1CCC2(CC1)CCN(C(c1ccccc1)c1ccccc1)CC2`: the “activity, negative = inhibition” value is -26.9%.

`Cc1cc2cc3c(cc2nc1SCC(=O)Nc1c(C)cccc1C)CCC3`: the AC50 is 3.55 µM (active). With `N#CCCn1c(=O)c(-c2cc(F)cc(F)c2)nc2cnc(Nc3ccccc3)nc21`, the “activity, negative = inhibition” value was 25%.
